This excerpt belongs to a sample that is enriched for hits.
Pf Dd2 inh = Plasmodium falciparum Dd2 growth inhibition; P. falciparum Dd2 growth, SYBR Green, 72 h; Potency, µM (titrated, usually from 28.9 µM), for the others: at the top dose activity, negative = inhibition, actives largely listed as inhibitors; actives 4.3% (n = 120,000); active = well fitted inhibition curve with a large enough effect;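 also: plate controls were DMSO vehicle for no effect and reference drug for full effect; nearly all actives have a fitted effect of over 65% in size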
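Readout: SYBR Green fluorescence, 485 nm excitation, 535 nm emission, after ~16 h lysis at 37C. Before that, Dd2-infected red cells (2.5% hematocrit) grew 72 h with compound, 29 uM top final concentration.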
An asterisk follows results filed as active; i = inactive; [ ] = dose if it differs, or a comment. Potency is read from the fitted curve at half-maximal effect.

SMILES | Pf Dd2 inh
CN1CCN(C(CNC(=O)C(=O)Nc2ccc(F)cc2)c2cccnc2)CC1 (stereo not drawn) | -8%
O=C(CSc1ccccn1)N[C@@H]1COCC[C@@H]1Oc1cccc(F)c1 | -13%
CN1C(=O)C(CC(=O)N2CCOCC2)=C2CCCCC21 (stereo not drawn) | -25%
CCN(CC)S(=O)(=O)c1ccc(NC(=O)c2c(C)oc3ncnc(N4CCCCC4)c23)cc1 | 32%
COc1ccc(C2NC(=O)N(C)C3=C2C(=O)N(c2cccc(Cl)c2)C3)cc1 (stereo not drawn) | -22%
Cc1ccc(-n2ncc(C(=O)N3CCc4ccccc4C3)c2C2CCN(C(=O)OC(C)(C)C)CC2)cc1C | -2%
CCn1ccc2cc(S(=O)(=O)N3CCC(C(=O)NCc4ccc(F)cc4)CC3)ccc21 | 13%
CCc1ccccc1NC(=O)Nc1cc(C(=O)NCc2ccccc2OC)ccc1N1CCCC1 | -5%
Cc1ccc(CN2CCc3ncc(C(=O)NCCOc4ccccc4)n3CC2)o1 | 9%[44.1 µM]
O=C([C@@H]1C[C@H](F)CN1S(=O)(=O)c1cccc(F)c1)N1CCOCC1 | 18%
CCCN1CCC2(CCN([S+](=O)([O-])c3cccc(C(F)(F)F)c3)CC2)Oc2ccccc21 | -25%
Cc1c(C(=O)N2CCC(c3nc4ccccc4s3)CC2)oc2cc(Br)ccc12 | -18%
Cc1ccc(-c2noc(C(C)NC(=O)c3ccco3)n2)cc1 (stereo not drawn) | 30%
CCOc1cc(C2C(C(=O)OC)=C(C)NC3=C2C(=O)c2ccccc23)c(Br)cc1O (stereo not drawn) | -6%
CC(=O)c1ccc(N2CCN(C(=O)Nc3ccc(C(C)C)cc3)CC2)cc1 | i
O=C(c1ccc(F)cc1)n1nc(-c2ccccc2)nc1NCc1ccco1 | 32%
Cn1c(CO[C@H]2CN(C(=O)C(C)(C)C)C[C@H]2F)nc2ccccc21 | 7%[44.1 µM]
Cc1nn(-c2ccc(C(C)(C)C)cc2)c(C)c1[C@@H]1C=C[C@@H](NC(=O)CCC(=O)O)C1 | -18%[44.1 µM]
COc1cccc(CC(=O)N2CCCCCNC(=O)[C@@H]3CCC[C@@H]32)c1 | -1%
Cc1nn(C(=O)CCC(=O)N2CCc3nc4cc[nH]n4c(=O)c3C2)c2ccccc12 | -11%[5.79 µM]
O=C(c1ccccc1F)N1CCc2nc(C3CC3)nc(-c3ccc(Cl)cc3)c2C1 | -29%
CC(C)c1ccc([S+](=O)([O-])c2nnn3c2nc(N2CCC(F)CC2)c2ccccc23)cc1 | -28%
O=C(COc1ccccc1)NCCc1csc(-c2ccc(F)cc2)n1 | i
Cc1ccc(C)c(N2CCN(c3nc4ccccc4c4nc(CCn5nc(C)cc5C)nn34)CC2)c1 | 3%
O=C(Nc1cc(Cl)cc(Cl)c1)c1ccc(F)c(S(=O)(=O)N2CCc3ccccc32)c1 | 8.9µM*
SMILES | Pf Dd2 inh
COc1ccc2c(=O)n(CC(=O)N3CCC(OC)C3)ccc2c1OC (stereo not drawn) | -5%
O=C(COc1ccccc1)N1C[C@@H]2C[C@H](C1)c1ccc(-c3cccc(C(F)(F)F)c3)c(=O)n1C2 | i
Cc1ccc(-c2nc3cc(Cl)ccc3o2)cc1NC(=O)c1cc([N+](=O)[O-])ccc1N1CCOCC1 | -3%
COc1ccccc1C(=O)Nc1ccc(-c2nc3cc(C)cc(C)c3o2)cc1 | 3%
CCCN1CCC2(CCN(C(=O)c3ccccc3F)CC2)Oc2ccccc21 | i
Cc1ccc(C2CCN(C(=O)c3cnn(-c4ccc(C)cc4)c3C3CCN(C(=O)OC(C)(C)C)CC3)C2)cc1 (stereo not drawn) | -24%
O=C(c1cccc(Cl)c1)N1CCC(N(Cc2ccccc2)C2CCOCC2)CC1 | 5µM*
CC(C)(C)C(=O)N1CCC(c2nn(-c3ccc(Cl)cc3)c(=O)[nH]2)CC1 | 8.9µM*
O=C(Cc1ccccc1)NCC1CN(Cc2ccncc2Cl)CC12CN(c1ccccc1)C2 (stereo not drawn) | 11µM*
COCCc1noc([C@@H]2CC(F)(F)CN2C(=O)Cn2ccc(C)n2)n1 | 29%
CN1CCN(c2ncnc3c2cnn3-c2cccc(Cl)c2)CC1 | i
O=C(c1ccc2sccc2c1)N1CCN(Cc2ccc3c(c2)OCO3)CC1 | i
COCC(=O)N1C[C@@H]2C[C@H]1C(=O)N(Cc1ccccn1)c1ccccc1O2 | 1%[44.1 µM]
COc1ccc(-c2cc(-c3cccc(C(N)=O)c3)cn3cncc23)cc1 | 3.5µM*
CC(=O)Nc1cc(-c2nc3cc(Cl)ccc3o2)ccc1C | 22%
Cc1ccc(CN2CC(Oc3ccccc3C(=O)N3CCOCC3)C2)cc1C | 2.8µM*
Cc1cc(C)n2nc(SCC(=O)Nc3cccc(C(F)(F)F)c3)nc2n1 | i
CN(C(=O)c1ccsc1)C1CCc2nn(C)c(=O)n2CC1 (stereo not drawn) | 19%
COc1ccccc1CNC(=O)c1ccc2c(c1)CCN2S(=O)(=O)c1ccccc1 | -16%
O=C(c1ccncc1)N1C[C@@H]2OCC(=O)N(Cc3ccc(F)cc3)[C@@H]2C1 | 5%[44.1 µM]
COc1cc2c(cc1OC)C(COc1cc(C)cc(C)c1)N(C(=O)COc1ccccc1)CC2 (stereo not drawn) | 5µM*
COc1ccc(CN2CCOC[C@H]2c2ncc(-c3ccc(C)cc3)[nH]2)cc1 | -1%[44.1 µM]
CCC(C)NC(=O)c1cc(-c2ccc(F)cc2)cn1C (stereo not drawn) | -25%
O=C(CN1C(=O)COc2ccc(S(=O)(=O)N3CCCC3)cc21)N1CCN(c2ccc(F)cc2)CC1 | i
CN1C(=O)C2(CCN(Cc3ccsc3)C2)c2ccccc21 (stereo not drawn) | 5.6µM*
SMILES | Pf Dd2 inh
O=C(NCCc1ccccc1)N1CCC(c2noc(-c3ccncc3)n2)C1 (stereo not drawn) | i[5.79 µM]
Cc1cc(C(F)(F)F)n(CC(C)CNC(=O)c2cn(CCN)nn2)n1 (stereo not drawn) | -12%
O=C1NCc2ccccc2CC12CCCN2Cc1ccc(Cl)s1 (stereo not drawn) | 10µM*
Cc1cn(CC(=O)N[C@@H]2COCC[C@@H]2OCC2CC2)c(=O)[nH]c1=O | -20%
Cn1cc(-c2cc(-c3ccncc3)c3cncn3c2)cn1 | i
CN1Cc2ccccc2NC(=O)C12CCNC2 (stereo not drawn) | 10%[44.1 µM]
CCCc1nc(CC)c2c(=O)[nH]ccn12 | i
O=C(Nc1ccc2nc(SCC(=O)N3CCCC3)sc2c1)c1ccc(F)cc1 | i
CCOC(=O)c1ccc(N2C(=O)c3n[nH]c(-c4cccs4)c3C2c2ccc(C(C)(C)C)cc2)cc1 (stereo not drawn) | 7.1µM*
O=C(CCc1ccccc1)NCCc1noc(C2CC2)n1 | 14%
Cc1ccc(-n2cc(CN3CCN4CCCC4C3)c(-c3cccc(C)c3)n2)cc1 (stereo not drawn) | 13µM*
O=C(NCc1ccc2nonc2c1)[C@@]12CNC[C@@H]1CN(C1CCCC1)C2 | 7.9µM*
CC(C)(C)CC(=O)NC1CCN(c2cnn(Cc3ccccc3)c(=O)c2)CC1 | i

Bioassay records from PubChem.
